This is a sample that favours compounds with a hit; in the whole collection about 3.8% have one here.
Shn3 inh set2 – reduces Shn3 3'UTR luciferase signal in osteoblasts. AID 588674. 0.52% of 360,000 active. inhibition, % at 12.5 µM. Clone20 osteoblast Shn3 3'UTR firefly luciferase, 24 h;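 active means mean inhibition of at least 75% with every replicate also reaching 75%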;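 further: 0% = median of neutral control wells and 100% = pilot-screen positive control compound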
Jurkat NFkB inh – inhibitors of the PMA/ionomycin-induced NF-kB reporter in Jurkat cells | PMA/ionomycin-induced NF-kB luciferase reporter, luminescence | 0.53% of 330,000 active | inhibition, % at 4 µM | AID 435003; in the data active means inhibition above about 50%
Gli-Sufu block – blocks Gli-Sufu signaling in a luciferase reporter. Sufu-KO-LIGHT fibroblasts, Gli luciferase reporter luminescence. AID 588413. 0.74% of 340,000 active. inhibition, % at 5 µM;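 active means inhibition above about 55%, limit read from the data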;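 further: 0% = DMSO-treated cells and 100% = wells with medium but no cells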
Mdm2 MdmX PPI – human Mdm2/MdmX binding inhibition; O15151+Q00987; SaOS-2 split-luciferase Mdm2/MdmX complementation, luminescence; inhibition, % at 8 µM; 3% of 330,000 active; AID 485346;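 active means inhibition of at least 50% at 8 µM in the primary screen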
Target sequence (O15151 whole entry, looked up): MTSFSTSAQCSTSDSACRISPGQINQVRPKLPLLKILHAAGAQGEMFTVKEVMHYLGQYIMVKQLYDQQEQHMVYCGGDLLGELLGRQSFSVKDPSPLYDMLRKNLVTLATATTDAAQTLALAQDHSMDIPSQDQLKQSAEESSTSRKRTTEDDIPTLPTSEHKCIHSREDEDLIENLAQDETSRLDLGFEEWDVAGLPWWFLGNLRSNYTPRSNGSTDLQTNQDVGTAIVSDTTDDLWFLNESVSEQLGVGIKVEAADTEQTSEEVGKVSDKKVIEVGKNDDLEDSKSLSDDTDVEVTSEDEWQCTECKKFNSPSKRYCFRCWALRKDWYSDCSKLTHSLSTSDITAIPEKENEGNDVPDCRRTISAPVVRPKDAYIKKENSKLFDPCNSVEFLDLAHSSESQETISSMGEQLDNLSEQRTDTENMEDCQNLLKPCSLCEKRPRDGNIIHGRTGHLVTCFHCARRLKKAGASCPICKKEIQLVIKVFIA
Target sequence (Q00987 whole entry, looked up): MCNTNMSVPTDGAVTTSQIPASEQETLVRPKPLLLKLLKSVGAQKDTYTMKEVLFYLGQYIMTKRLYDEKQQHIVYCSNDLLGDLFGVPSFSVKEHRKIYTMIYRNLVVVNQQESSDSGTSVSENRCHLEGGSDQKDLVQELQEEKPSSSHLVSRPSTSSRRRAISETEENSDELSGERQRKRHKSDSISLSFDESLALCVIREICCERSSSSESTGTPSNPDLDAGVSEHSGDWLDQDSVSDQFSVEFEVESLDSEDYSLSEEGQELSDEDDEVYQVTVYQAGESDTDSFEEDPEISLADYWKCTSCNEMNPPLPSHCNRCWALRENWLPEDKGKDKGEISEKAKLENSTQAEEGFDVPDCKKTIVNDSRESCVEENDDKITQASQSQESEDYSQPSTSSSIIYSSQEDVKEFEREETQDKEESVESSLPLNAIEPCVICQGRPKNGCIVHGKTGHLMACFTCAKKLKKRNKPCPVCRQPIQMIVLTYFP
697 NFkB inh – inhibitors of the PMA/ionomycin-induced NF-kB reporter in 697 B cells | 697 B-cell NF-kB luciferase reporter, 16 h | 0.33% of 330,000 active | inhibition, % at 4 µM; in the data active means inhibition above about 35%
Gli antag conf – confirmation of Gli-SUFU pathway antagonists. 40% of 2,500 active. AID 602428. inhibition, % at 5 µM. Sufu-KO-LIGHT cells, Gli luciferase reporter, luminescence. shares compounds with Gli-Sufu block;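 active means mean inhibition at 5 µM reaching about 45%, limit read from the data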;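 further: plate controls were DMSO-treated cells for no effect and wells lacking cells for full effect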
SufuKO cytotox – cytotoxicity counter-screen for Gli-SUFU antagonists. shares compounds with Gli-Sufu block. Sufu-KO-LIGHT cells cytotoxicity, ATP luminescence. cytotoxicity, % at 5 µM. 32% of 2,500 active;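 active means mean cytotoxicity at 5 µM above about 25%, limit read from the data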;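 further: cells exposed to compound overnight for roughly 16 to 18 hours; plate controls were DMSO wells with cells for no effect and medium without cells for full effect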
Wnt3a counter – Wnt3a reporter inhibition counter-screen; 20% of 2,500 active; Wnt-LIGHT cells, Wnt3a-driven luciferase reporter, luminescence; shares compounds with Gli-Sufu block; inhibition, % at 6.25 µM;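 active means mean inhibition above about 25%, limit read from the data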
The depositor's hits bear a star; ? = inconclusive; / = no result shown.

SMILES	Shn3 inh set2	Jurkat NFkB inh	Gli-Sufu block	Mdm2 MdmX PPI	697 NFkB inh	Gli antag conf	SufuKO cytotox	Wnt3a counter
N/C(=N\OC(=O)Oc1ccccc1)c1cccc([N+](=O)[O-])c1	-6.6	-11.4	0.9	25.3	-2.7	/	/	/
O=[N+]([O-])c1cccc(-c2nnc(C34CC5CC(CC(C5)C3)C4)o2)c1	-3.8	-8.8	77.0*	-15.6	-1.2	10.7	7.3	-14.3
c1cnc2ccc(C(c3nnnn3C3CCCCC3)N3CCN(C4CCCCC4)CC3)cc2c1 (stereo not given)	47.8	-21.3	65.4*	20.9	-2.8	80.2*	36.0*	-35.9
CCSc1nc2sccc2c(=O)n1-c1ccccc1	1.6	-24.2	14.8	6.4	-5.8	/	/	/
CN(Cc1ccccc1)C(=O)CSc1cc(=O)n(C)c2ccccc12	10.5	6.7	-1.6	35.3	11.2	/	/	/
Cc1ccc2nc(N(CCCN(C)C)C(=O)c3ccc(S(=O)(=O)N4CCOCC4)cc3)sc2c1	-0.1	-6.7	49.4	23.8	4.6	/	/	/
COc1nc(NCCC2=CCCCC2)nc(OC)n1	1.8	5.5	98.7*	1.3	-3.6	17.9	2.6	-20.4
CC1(C)CC(=O)C=C(NNC(=O)OC(C)(C)C)C1	-11.4	-5.2	-5.8	-7.6	3.7	/	/	/
Cn1c2ccccc2c(=O)c2ccc(NCCc3cccs3)cc21	-126.8	3.2	-73.3	-232.9	-181.0	/	/	/
COc1ccc(Br)c(C(=O)NCC2CCCCC2)c1	9.6	-5.1	17.4	5.8	-11.0	/	/	/
CC(=O)c1cccc(Nc2nc(-c3cccc([N+](=O)[O-])c3)cs2)c1	-58.3	-25.3	-67.3	-52.8	-133.9	/	/	/
CC1=C(C(=O)OC2CCCCC2)C(c2ccc(O)cc2)NC(=O)N1 (stereo not given)	6.5	11.2	95.5*	3.5	10.1	24.3	4.8	-11.4
CC(C)(C)c1ccc2c(c1)OC(C(=O)N/N=C\c1ccc[nH]1)CO2 (stereo not given)	?	6.1	89.6*	16.9	-16.6	91.5*	9.1	-13.7
O=C(Nc1cccc(Cl)c1)c1ccc(F)c(S(=O)(=O)NCc2ccc3c(c2)OCO3)c1	23.1	5.2	88.7*	3.6	0.2	11.7	-0.7	-10.8
CCC(=O)N(c1nnc(SCC(=O)c2ccc[nH]2)s1)C1CC1	13.2	-34.1	-21.0	-17.2	0.9	/	/	/
COc1ccc2cc3cc(C(=O)N(C)C4CCCCC4)oc3nc2c1	-135.0	-135.9	-69.4	-151.1	-212.7	/	/	/
Cc1ccc(S(=O)(=O)NCCC2=CCCCC2)cc1C(N)=O	73.1	18.5	58.3*	10.8	-25.6	47.3*	18.6	18.6
CON(c1nc(Cl)nc(N(C)C)n1)S(=O)(=O)c1ccccc1Cl	4.5	24.9	88.5*	16.2	17.5	27.0	5.3	-8.8
Cc1nn(-c2ccccc2)c(Cl)c1/C=N/NC(N)=O	8.0	-11.2	-23.4	25.2	-12.9	/	/	/
CCOC(=O)c1sc2nc(CC(=O)OC)nc(NCc3ccc(Cl)cc3)c2c1C	67.7	29.5	55.4*	-1.1	5.3	53.0*	25.8*	-19.0
CCC(=O)N/N=C/c1ccc(OS(=O)(=O)c2ccccc2)cc1	12.0	-5.4	-9.1	13.6	17.8	/	/	/
O=C(Nc1ccc(Oc2ccccc2)nc1)C1CCN(Cc2ccccc2)CC1	9.9	6.6	64.5*	22.8	6.1	16.7	2.8	-13.0
CCOCCCNC(=O)c1c[nH]c2ccc(OCC)cc2c1=O	12.8	2.0	-2.0	-16.6	5.7	/	/	/
CCn1c(SCC(=O)N2CCC(C)CC2)nnc1-c1ccco1	-17.5	8.7	21.3	-13.6	8.4	/	/	/
CCCCN(C)C(=O)c1nc2ccccn2c1CN1CCC[C@H]1CO	-10.5	-2.1	-8.5	2.9	10.5	/	/	/
SMILES	Shn3 inh set2	Jurkat NFkB inh	Gli-Sufu block	Mdm2 MdmX PPI	697 NFkB inh	Gli antag conf	SufuKO cytotox	Wnt3a counter
Cc1ccc(-n2c(-c3ccccc3)c[n+]3c2CCC3)cc1	77.7	34.7	81.8*	-7.0	23.0	84.3*	23.8	40.1*
CCc1nnc(N/N=C/c2ccc(N3CCC(C)CC3)c([N+](=O)[O-])c2)n1N	-1.4	6.1	-7.2	30.0	24.9	/	/	/
CC(=O)c1ccc(NC(=O)CSC(C)C)cc1	-12.7	-30.9	98.7*	-45.9	-24.2	-1.4	27.8*	-33.6
COc1ccc(NS(=O)(=O)c2ccc(N3CCOCC3)c(N)c2)cc1	83.5	24.9	61.8*	-6.5	-25.4	61.4*	26.3*	28.0*
O=C(c1ccco1)N1CCN(C(=O)c2cnn3c2NC(c2cccs2)CC3C(F)(F)F)CC1 (stereo not given)	-4.3	-1.2	19.3	11.8	-2.7	/	/	/
CCOc1ccc(C(=O)n2cc(C(=O)OC)c3ccccc32)cc1	-0.5	8.6	14.5	1.6	1.8	/	/	/
CC1CCN(C(=O)CSc2n[nH]c(-c3cccs3)n2)CC1	-3.7	-10.4	2.0	25.7	15.1	/	/	/
CC(=O)Oc1ccc(Cn2c(C)c(C(=O)NCc3ccccc3C(F)(F)F)sc2=O)cc1	-11.3	/	/	/	/	/	/	/
CCOc1ccc(OCC)c(S(=O)(=O)NCCOC23CC4CC(CC(C4)C2)C3)c1	70.9	4.7	52.3	2.2	-21.7	23.2	30.5*	7.9
O=C(Nc1ccc(Br)cc1)c1ccc(F)c(S(=O)(=O)NCc2cccs2)c1	84.2	33.8	51.3	32.3	-15.5	51.9*	43.4*	0.6
CCOC(=O)C1CCN(c2cc3c(cc2NC(=O)c2cc(OC)ccc2Br)n(C)c(=O)n3C)CC1	14.7	-7.1	50.6	3.8	-10.7	17.1	16.4	1.6
O=C(Nc1ccc(C(F)(F)F)cc1)C1CCN(S(=O)(=O)c2ccc(N3CCCC3=O)cc2)CC1	77.6	45.6	77.1*	35.1	14.9	79.0*	17.9	2.8
CC1(C)NC(=O)N(CC(O)CN(c2ccccc2)S(=O)(=O)c2ccccc2[N+](=O)[O-])C1=O (stereo not given)	1.7	4.0	0.0	18.7	11.0	/	/	/
COC(=O)c1ccc(N/C=C\C(=O)c2ccc3c(c2)OCO3)cc1	-39.5	-40.3	-24.1	-27.3	-45.2	/	/	/
O=C(OCCc1cc2ccccc2c(=O)o1)c1ccco1	-10.8	-3.3	-8.2	-13.4	-4.0	/	/	/
c1ccc(Nc2ncnc3sc4c(c23)CCC4)cc1	-6.0	0.5	-14.7	30.2	-16.1	/	/	/
C(#Cc1ccccc1)C[N+]1(CC#Cc2cccc3ccccc23)CCCC1	83.5	24.2	81.5*	48.4	-14.8	82.7*	18.8	4.4

Assay outcomes (PubChem BioAssay)
